According to PubChem BioAssay (NCI):
This is part of a sample that, as a whole, favours compounds with a hit. Of some 79,000 tested, about 15% had one in any assay. Unmarked numbers belong to inactive results. Active and inactive are the calls of the source. No stated cut-off is given here; in the data, active means growth inhibition above about 70%; inactive means the rest.

Legend:
[1] = NCI Yeast Anticancer Drug Screen. Data for the rad50 strain (AID 155);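 further: 0% = growth of vehicle-only cultures of the same strain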; settings: S. cerevisiae rad50 strain growth inhibition; at 50.0 µM; stronger effect = higher value
Summary of the method: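 DNA repair mutant yeast, compound exposure, growth read-out; inhibition is taken relative to vehicle.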

[2] = NCI Yeast Anticancer Drug Screen. Data for the mec2-1 strain (AID 157); settings: S. cerevisiae mec2-1 strain, at 50.0 µM, stronger effect = higher value
Summary of the method: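 Strain: mec2-1 (DNA repair/cell cycle alteration). Compound exposure, then growth measured; inhibition expressed relative to vehicle.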

[3] = NCI Yeast Anticancer Drug Screen. Data for the sgs1 mgt1 strain (AID 161);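 further: 0% = growth of cultures given vehicle only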; settings: S. cerevisiae sgs1 mgt1 strain, at 50.0 µM, stronger effect = higher value
Summary of the method: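 Read-out: growth inhibition vs vehicle controls. Cells: mutant yeast strain deficient in DNA damage repair.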

[4] = NCI Yeast Anticancer Drug Screen. Data for the cln2 rad14 strain (AID 165);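 further: 0% = growth equal to vehicle treated cultures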; settings: S. cerevisiae cln2 rad14 strain, at 50.0 µM, stronger effect = higher value
Summary of the method: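 Compounds are applied to the cln2 rad14 yeast strain, and growth is then compared with that of vehicle-treated cultures to give inhibition.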

[5] = NCI Yeast Anticancer Drug Screen. Data for the bub3 strain (AID 167); settings: S. cerevisiae bub3 mutant strain, at 50.0 µM, stronger effect = higher value
Summary of the method: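 In this screen, a yeast mutant lacking normal mitotic checkpoint function is challenged with compound. Relative growth versus vehicle gives the inhibition value.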

[6] = NCI Yeast Anticancer Drug Screen. Data for the mlh1 rad18 strain (AID 175); settings: S. cerevisiae mlh1 rad18 strain growth inhibition; at 50.0 µM; stronger effect = higher value
Summary of the method: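 Read-out is yeast growth inhibition, calculated against vehicle-only controls. The compound was applied to a strain engineered with DNA damage repair alterations.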

SMILES	growth inhibition [1]	growth inhibition [2]	growth inhibition [3]	growth inhibition [4]	growth inhibition [5]	growth inhibition [6]
CSc1nc(N(C)C)c2[nH]ncc2n1	5.25%	-0.5%	-3.6%	-10.6%	19.7%	3.25%
Cc1nnc(Nc2ccc(Cl)c(Cl)c2)s1	-6.95%	-20%	26.8%	12.3%	11.3%	4.75%
O=C(Oc1ccccc1)Oc1c(Cl)cc([N+](=O)[O-])cc1[N+](=O)[O-]	25%	1.4%	5.25%	10.9%	0.45%	15.5%
CCOC(=O)/C=C/c1ccc([N+](=O)[O-])cc1	23.6%	26.6%	9.15%	2.55%	-1.9%	-0.05%
COc1ccc(C(=O)C/C(=N\N(C(=O)c2ccc(OC)cc2)c2ccccc2)c2ccc(OC)cc2)cc1	13.6%	-24.8%	9.9%	-21.1%	-9.85%	6.5%
COc1ccc2c3ccc4c(c3n(C)c2c1)C(=O)c1ccccc1C4=O	-38.3%	-36.2%	-53%	-14.7%	-22.8%	-46.1%
CN1C2CCC1/C(=C/c1cccc3c1OCO3)C(=O)/C2=C\c1cccc2c1OCO2	27.8%	19.8%	20.4%	-52%	32.3%	27.1%
c1cc2c3c(cccc3c1)-c1nc3ccccc3nc1-2	-5.1%	-21.4%	-5.2%	4.05%	0.2%	19.8%
CCOc1c(CNC(=O)CCl)cc(N)cc1CNC(=O)CCl	6.45%	3.4%	-14%	10.8%	2.1%	-10.3%
CC(C)CCNc1nc(N)[nH]c(=O)c1NC=O	-16.7%	16.1%	-0.55%	7.5%	2.7%	-56.6%
Oc1c(Br)cc(Br)cc1/C=N/N=C/c1cc(Br)cc(Br)c1O	-6.7%	-20%	-15.9%	0.2%	-8.5%	7.5%
CC1(C)C2CCC(CCOC(=O)COc3ccc(Cl)cc3Cl)C1C2 (stereo unspecified)	-13%	-5.45%	1%	-34.8%	5%	29%
O=C(CCc1ccco1)CCc1ccco1	7.6%	-3.35%	5.45%	-9.05%	-3.5%	-0.6%
O=C(OCCCl)C1CC2C=CC1C2 (stereo unspecified)	-4.5%	-10.1%	3.85%	8.25%	-7.2%	-3.4%
Nc1ccc(C(=O)CC(=O)c2cccc([N+](=O)[O-])c2)cc1	26.4%	20.4%	39.4%	21.5%	27.4%	2.1%
Cc1cc(C)c(C)c(CN)c1C	-20%	-5.85%	-9.35%	7.8%	13.7%	-3%
O=C1c2ccccc2-c2nnsc21	-20.7%	-14.4%	2.3%	-12.6%	-6.2%	19.5%
C[N+](C)(C)CCCCCC[N+](C)(C)C	-31.8%	-15.6%	-22.9%	-14.2%	-31.7%	-30.2%
Cc1ccc(C)c(NC(=O)C(=O)CC(=O)c2cccc3ccccc23)c1	-15.8%	-33.1%	2.05%	17.1%	-20.8%	-21.1%
NC1=NC=NCN1c1ccc(N)cc1	1.65%	-2.65%	3.85%	-54.4%	-3.6%	5.7%
O=S1(=O)CS(=O)(=O)OCCO1	26.2%	6.8%	14.7%	31.9%	10.7%	16.8%

SMILES	growth inhibition [1]	growth inhibition [2]	growth inhibition [3]	growth inhibition [4]	growth inhibition [5]	growth inhibition [6]
COC(=O)c1ccccc1N=Cc1ccc(N(CCC#N)S(=O)(=O)c2ccccc2)cc1	-2.05%	13.3%	-6.15%	18.2%	20.3%	15.9%
CC1(C)CC([NH-])(C(=O)O)CC(C)(C)N1O.CC1(C)CC([NH-])(C(=O)O)CC(C)(C)N1O.[Cu+2]	27.6%	-17.9%	16.5%	-20.3%	0.7%	4.55%
CC(=O)OC(Cn1cncn1)(Cn1cncn1)c1ccc(Cl)cc1Cl	43.6%	32.5%	58.3%	46.8%	39.8%	56.7%
O=C(O)c1ccc(-c2ccc(C(=O)O)cc2I)c(I)c1	25.2%	2.2%	6.25%	-5.25%	0.15%	10%
Cc1cc2c(cc1Cl)S(=O)(=O)OC(c1ccc([N+](=O)[O-])cc1)=N2	-3.25%	-4.3%	-0.1%	0.45%	19.1%	-10.3%
CCO/C(=C/[S+](C)C)c1ccccc1	0.55%	-4.4%	-19.9%	2.95%	9.3%	5.35%
c1ccc(-c2nsc3ccccc23)cc1	14.3%	-6.35%	-8.25%	-31.1%	-14.8%	5.75%
CCOC(=O)C1(C(=O)OCC)C(C#N)(C#N)C1(C#N)C#N	-0.8%	1.75%	-7.2%	-7.3%	-1.65%	-11.3%
O=C1c2ccc(O)cc2OC(c2ccc(O)c(O)c2)C1O (stereo unspecified)	7.6%	-7.25%	17.8%	1.85%	6%	6.4%
Cc1ccc(S(=O)(=O)OCCN2C(=O)CCC2=O)cc1	12.8%	8.8%	4.65%	9.5%	-0.95%	15.8%
N/N=C1/C=Cc2cccc3cccc1c23	19.3%	-37.2%	15.3%	30.2%	16.2%	38.4%
CC1=NC(=Cc2ccc(O)cc2)C(=O)N1n1c(-c2ccccc2)nc2ccccc2c1=O	-4.7%	-10.3%	-5.35%	2.6%	-10.8%	3.45%
CC1(C)COC(C23C4C5C2C2C3C4C52I)=N1 (stereo unspecified)	25.9%	12.4%	11.2%	18.2%	26.6%	16.6%
c1ccc(N=NC(N=Nc2ccccc2)=P(c2ccccc2)(c2ccccc2)c2ccccc2)cc1	56.4%	98.7% (active)	53%	64.6%	46.7%	61.9%
COC(=O)Nc1c2ccccc2c(NC(=O)OC)c2ccccc12	-7.15%	13%	19.7%	-88.8%	23.1%	0.75%
COc1ccc(/C=C(\CC(=O)c2ccc(Cl)cc2)C(=O)O)cc1	-21.5%	-8.85%	6.6%	-30.6%	1%	-5.8%
Cc1nn2c(=O)n(-c3cccc(-n4nnc5c(-c6ccccc6)c(C)nn5c4=O)c3C)nnc2c1-c1ccccc1	33.9%	40.4%	30.2%	46.1%	43.2%	43.9%
CCn1c(=O)c(Cl)c2n(C)c3ccccc3n2c1=O	-6.2%	-7.7%	-2.85%	-4.4%	10.6%	-1.05%
CCCCN=NNc1cn(C2OC(CO)C(O)C2O)c(=O)[nH]c1=O (stereo unspecified)	-22.4%	0.9%	4.85%	13.3%	10.8%	21.8%
CC/C=C(\C)C(C#N)(CC)C(=O)OCC (stereo unspecified)	4.65%	-12.7%	-4.6%	2.75%	-20.4%	9.2%
